Experimental data taken from PubChem BioAssay.
Records with an inconclusive call do not appear. For some of these results: Potency and affinity values are given separately. The source made the active and inactive calls. Unless noted, no rule for the calls is given here.

Tests used:
[1] = human hepatoma cell viability loss – ATP luminescence, cytotoxicity control for P. falciparum antimalarial project, primary screen (AID 2303;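 active = inhibition above 50%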;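 also: 0% = DMSO wells and 100% = digitonin-killed cells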); settings: HepG2 viability, 24-48 h, at 10 µM, stronger effect = higher value
[2] = target: L-lactate dehydrogenase (Plasmodium falciparum (isolate CDC / Honduras)) (UniProt Q27743); test: PfLDH activity inhibition – cell lysate, 3D7 strain, counter-screen for P. falciparum growth inhibition project (AID 2304);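 also: 0% = vehicle and 100% = reference inhibitor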; settings: P. falciparum 3D7 crude extract, LDH APAD/NBT absorbance; at 2 µM; stronger effect = higher value
[3] = inhibition of 3D7 malaria parasite growth – strain 3D7 (AID 2306);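 also: 0% = DMSO wells and 100% = chloroquine plus artemisinin control wells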; settings: P. falciparum 3D7 erythrocytic growth, LDH absorbance, 72 h; at 2 µM; stronger effect = higher value
[4] = target: Calcium-dependent protein kinase 1 (Plasmodium falciparum (isolate 3D7)) (UniProt P62344); test: PfCDPK1 kinase inhibitors, biochemical, TCAMS library (AID 1159585; cut-off not given, nearly all actives have IC50 up to about 0.98 µM;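 also: inhibitors leave more ATP so luminescence rises with inhibition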); settings: recombinant PfCDPK1, Kinase-Glo ATP depletion luminescence
[5] = target: Plasmodium falciparum protein kinase 6 (PK6, PF3D7_1337100) (UniProt Q8IDW1); test: PfPK6 kinase inhibitors, biochemical, TCAMS library (AID 1159586); settings: recombinant PfPK6, Kinase-Glo ATP depletion luminescence
[6] = target: Protein kinase 7 (PK7), Plasmodium falciparum 3D7 (PF3D7_0213400) (UniProt Q7YTF7); test: inhibition of Plasmodium PK7 catalytic activity – biochemical, TCAMS antimalarial set, Kinase-Glo luminescence (AID 1159587); settings: recombinant PfPK7, Kinase-Glo ATP depletion luminescence
[7] = target: Calcium-dependent protein kinase 4 (Plasmodium falciparum (isolate 3D7)) (UniProt Q8IBS5); test: PfCDPK4 kinase inhibitors, biochemical, TCAMS library (AID 1159588; cut-off not given, nearly all actives have IC50 up to about 0.91 µM); settings: recombinant PfCDPK4, Kinase-Glo ATP depletion luminescence
[8] = antimalarial activity against Dd2 strain (AID 2302;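 active = growth inhibition above 50% at the single 2 µM test dose, taken to imply half-maximal potency below 2 µM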;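 also: 0% = DMSO untreated growth and 100% = chloroquine plus artemisinin killed control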); settings: P. falciparum Dd2 in RBCs, LDH growth readout, 72 h; at 2 µM; stronger effect = higher value
[9] = viability loss in pontine glioma line – cell-based, SU-DIPG-XIII, MIPE4.0, CellTiter-Glo, qHTS, dose response (AID 1347061; cut-off not given, nearly all actives have AC50 up to about 37 µM;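 also: cells exposed to compound for 48 hours before readout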); settings: CellTiter-Glo ATP luminescence
[10] = viability loss in pontine glioma line – cell-based, JHH-DIPG-1, MIPE4.0, CellTiter-Glo, qHTS, dose response (AID 1347062; cut-off not given, nearly all actives have AC50 up to about 27 µM;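 also: cells exposed to compound for two days before readout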); settings: JHH-DIPG-1 viability, CellTiter-Glo ATP luminescence
[11] = viability loss in pontine glioma line – cell-based, SU-DIPG-IV, MIPE4.0, CellTiter-Glo, qHTS, dose response (AID 1347063; cut-off not given, nearly all actives have AC50 up to about 30 µM;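 also: compound exposure lasted 48 hours before the viability readout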); settings: CellTiter-Glo ATP luminescence
[12] = viability loss in pontine glioma line – cell-based, SU-DIPG-XIII, MIPE5.0, CellTiter-Glo, qHTS, dose response (AID 1347064; cut-off not given, nearly all actives have AC50 up to about 23 µM;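 also: cells exposed to compound for 48 hours before the viability read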); settings: CellTiter-Glo ATP luminescence
[13] = growth inhibition of DIPG cells – cell-based, MIPE5.0 library, qHTS (AID 1347068; cut-off not given, nearly all actives have IC50 up to about 30 µM;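 also: cells exposed to compound for 48 hours before viability readout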); settings: SU-DIPG-XXV viability

Chain of L-lactate dehydrogenase (Plasmodium falciparum (isolate CDC / Honduras)) (Q27743 whole entry, looked up): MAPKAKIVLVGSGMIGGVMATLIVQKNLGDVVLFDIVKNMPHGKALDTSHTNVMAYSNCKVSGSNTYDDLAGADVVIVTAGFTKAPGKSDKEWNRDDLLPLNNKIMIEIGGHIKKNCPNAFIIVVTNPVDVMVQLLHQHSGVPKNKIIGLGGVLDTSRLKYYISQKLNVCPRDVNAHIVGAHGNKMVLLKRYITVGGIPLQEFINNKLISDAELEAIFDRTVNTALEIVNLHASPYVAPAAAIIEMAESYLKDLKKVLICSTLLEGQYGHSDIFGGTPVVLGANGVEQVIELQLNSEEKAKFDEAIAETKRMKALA
Chain of Plasmodium falciparum protein kinase 6 (PK6, PF3D7_1337100) (Q8IDW1 1-305): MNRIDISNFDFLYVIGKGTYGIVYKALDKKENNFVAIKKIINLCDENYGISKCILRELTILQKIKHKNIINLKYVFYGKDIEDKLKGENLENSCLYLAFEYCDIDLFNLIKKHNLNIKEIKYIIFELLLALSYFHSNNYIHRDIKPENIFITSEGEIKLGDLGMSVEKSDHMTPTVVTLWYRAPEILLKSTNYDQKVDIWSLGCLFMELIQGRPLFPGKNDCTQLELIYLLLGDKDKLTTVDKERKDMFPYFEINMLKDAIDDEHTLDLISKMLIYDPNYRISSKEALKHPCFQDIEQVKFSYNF
Chain of Calcium-dependent protein kinase 1 (Plasmodium falciparum (isolate 3D7)) (P62344 whole entry, looked up): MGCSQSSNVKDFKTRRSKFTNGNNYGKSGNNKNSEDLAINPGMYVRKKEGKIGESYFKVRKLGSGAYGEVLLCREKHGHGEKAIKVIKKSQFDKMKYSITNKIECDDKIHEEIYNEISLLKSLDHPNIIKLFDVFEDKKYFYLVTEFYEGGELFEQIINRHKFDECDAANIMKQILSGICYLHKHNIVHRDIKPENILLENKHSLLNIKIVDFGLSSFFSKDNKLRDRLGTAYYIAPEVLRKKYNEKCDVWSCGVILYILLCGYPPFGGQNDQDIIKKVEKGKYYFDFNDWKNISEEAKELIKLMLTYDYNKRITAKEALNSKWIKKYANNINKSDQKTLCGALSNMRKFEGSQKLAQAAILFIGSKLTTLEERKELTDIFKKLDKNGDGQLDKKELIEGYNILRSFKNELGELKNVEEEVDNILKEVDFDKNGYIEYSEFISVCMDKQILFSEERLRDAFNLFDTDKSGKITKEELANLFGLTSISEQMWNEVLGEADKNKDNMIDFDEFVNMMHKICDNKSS
Chain of Calcium-dependent protein kinase 4 (Plasmodium falciparum (isolate 3D7)) (Q8IBS5 whole entry, looked up): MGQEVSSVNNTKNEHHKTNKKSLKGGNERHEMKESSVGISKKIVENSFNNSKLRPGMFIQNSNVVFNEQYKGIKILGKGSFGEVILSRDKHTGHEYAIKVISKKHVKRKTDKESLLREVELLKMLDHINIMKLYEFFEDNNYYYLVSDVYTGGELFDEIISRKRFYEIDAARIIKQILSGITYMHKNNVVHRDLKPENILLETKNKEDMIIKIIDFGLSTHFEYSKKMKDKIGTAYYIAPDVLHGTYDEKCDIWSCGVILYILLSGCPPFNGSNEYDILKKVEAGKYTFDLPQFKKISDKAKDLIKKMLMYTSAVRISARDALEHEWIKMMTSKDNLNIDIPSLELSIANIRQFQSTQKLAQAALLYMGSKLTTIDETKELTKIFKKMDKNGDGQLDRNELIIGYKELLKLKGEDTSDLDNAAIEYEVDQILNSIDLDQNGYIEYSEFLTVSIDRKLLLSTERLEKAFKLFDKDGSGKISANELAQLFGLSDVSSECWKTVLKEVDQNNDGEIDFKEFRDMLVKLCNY
Chain of Protein kinase 7 (PK7), Plasmodium falciparum 3D7 (PF3D7_0213400) (Q7YTF7 1-343): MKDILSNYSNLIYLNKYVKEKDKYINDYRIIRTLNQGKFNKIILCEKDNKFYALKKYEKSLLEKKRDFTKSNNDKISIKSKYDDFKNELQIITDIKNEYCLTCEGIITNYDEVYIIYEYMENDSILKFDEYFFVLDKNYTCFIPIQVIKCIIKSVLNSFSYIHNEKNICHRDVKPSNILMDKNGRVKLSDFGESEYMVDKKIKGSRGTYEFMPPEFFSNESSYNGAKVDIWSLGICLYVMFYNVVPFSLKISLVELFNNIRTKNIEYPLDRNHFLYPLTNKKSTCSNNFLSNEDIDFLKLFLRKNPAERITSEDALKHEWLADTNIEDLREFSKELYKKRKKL

CC(C)(C)c1cc(Cl)cc(C(=O)Nc2cc([N+](=O)[O-])ccc2Cl)c1O
active: inhibition [1] 79% | growth inhibition [3] 91%
inactive: inhibition [2] 2% | outcome [4] | outcome [5] | outcome [6] | outcome [7]

CCN(CC)CCNC(=O)c1ccc(N=Cc2c(O)[nH]c3ccc(S(=O)(=O)Cc4c(Cl)cccc4Cl)cc23)cc1
inactive: inhibition [1] 25% | inhibition [2] 3% | outcome [4] | outcome [5] | outcome [6]
active: growth inhibition [8] 56% | growth inhibition [3] 100%

Cc1ccc(Cn2ccc3c4c(N)nc(N)nc4ccc32)cc1
inactive: inhibition [2] -6% | outcome [4] | outcome [5] | outcome [6] | outcome [7]
active: growth inhibition [3] 99%

CCS(=O)(=O)c1ccc(OC)c(Nc2nccc(-c3c(-c4cccc(NC(=O)c5c(F)cccc5F)c4)nn4ncccc34)n2)c1
inactive: inhibition [1] 27% | inhibition [2] -5% | outcome [4] | outcome [5] | outcome [6]
active: growth inhibition [8] 88% | growth inhibition [3] 87%

Cc1ccc(-c2cnc3[nH]cc(-c4ccc(C(=O)O)c(C)c4)c3c2)cc1C
inactive: inhibition [1] 37% | inhibition [2] 0% | outcome [4] | outcome [5] | outcome [6] | outcome [7]
active: growth inhibition [3] 96%

Oc1cc(-c2nc(-c3ccccc3)[nH]c2-c2ccncc2)ccc1Cl
active: AC50 [9] 16.6 µM | AC50 [10] 13.2 µM | AC50 [11] 2.35 µM | AC50 [12] 9.34 µM | IC50 [13] 23.5 µM

CN(C)CCNCc1ccc(-c2ccc3c(Nc4ccc(Oc5ccccc5)cc4)ccnc3c2)o1
inactive: inhibition [1] 19% | inhibition [2] 2% | outcome [5] | outcome [6] | outcome [7]
active: growth inhibition [8] 99% | growth inhibition [3] 100%

CC(C)(CNCc1ccc(Cl)cc1)c1nc(-c2ccc(Cl)c(O)c2)c(-c2ccncc2)[nH]1
inactive: inhibition [2] 5% | outcome [5] | outcome [6] | outcome [7]
active: growth inhibition [8] 98% | inhibition [1] 86% | growth inhibition [3] 101%

CN1CCN(Cc2ccc(-c3ccc4c(Nc5cc(O)c(Cl)cc5F)ccnc4c3)o2)CC1
inactive: inhibition [1] 2% | inhibition [2] -4% | outcome [5] | outcome [6] | outcome [7]
active: growth inhibition [8] 99% | growth inhibition [3] 100%

CC(C)(CN)c1nc(-c2ccc(Cl)c(O)c2)c(-c2ccncc2)[nH]1
active: growth inhibition [8] 98% | growth inhibition [3] 97%
inactive: inhibition [1] 34% | inhibition [2] 0% | outcome [5] | outcome [6] | outcome [7]

CN(C)Cc1ccc(-c2ccc3c(Nc4ccc(Cl)cc4F)ccnc3c2)o1
inactive: inhibition [1] 13% | inhibition [2] -3% | outcome [5] | outcome [6] | outcome [7]
active: growth inhibition [8] 99% | growth inhibition [3] 100%

CC(C)(CNC(=O)C1CCN(CCOCc2ccccc2)CC1)c1nc(-c2ccc(Cl)c(O)c2)c(-c2ccncc2)[nH]1
inactive: growth inhibition [8] 18% | inhibition [1] 11% | inhibition [2] -14% | outcome [5] | outcome [6] | outcome [7]
active: growth inhibition [3] 101%

Nc1ncc(-c2cn[nH]c2)cc1-c1nc2ncc(Cl)cc2[nH]1
active: growth inhibition [8] 70% | growth inhibition [3] 100%
inactive: inhibition [1] 40% | inhibition [2] 1% | outcome [5] | outcome [6] | outcome [7]

Oc1cccc(Nc2ccnc3cc(-c4ccncc4)ccc23)c1
inactive: inhibition [1] 8% | inhibition [2] 1% | outcome [5] | outcome [6] | outcome [7]
active: growth inhibition [8] 99% | growth inhibition [3] 101%

CC(C)(CNC(=O)C1CCN(CCOc2ccc(Cl)cc2)CC1)c1nc(-c2ccc(Cl)c(O)c2)c(-c2ccncc2)[nH]1
inactive: growth inhibition [8] 5% | inhibition [1] 40% | inhibition [2] 7% | outcome [5] | outcome [6] | outcome [7]
active: growth inhibition [3] 102%

Cc1cccc2[nH]c(-c3cc(-c4cn[nH]c4)cnc3N)nc12
inactive: inhibition [1] 37% | inhibition [2] 0% | outcome [5] | outcome [6] | outcome [7]
active: growth inhibition [8] 93% | growth inhibition [3] 101%

CC(C)(CNCc1ccc(C(F)(F)F)cc1)c1nc(-c2ccc(Cl)c(O)c2)c(-c2ccnc(N)n2)[nH]1
active: growth inhibition [3] 101%
inactive: growth inhibition [8] 37% | inhibition [1] 32% | inhibition [2] -2% | outcome [5] | outcome [6] | outcome [7]

CN(C)CCOc1ccc(-c2cc(-c3ccc(Cl)c(O)c3)c(-c3ccnc(N)n3)o2)cc1
inactive: inhibition [1] 43% | inhibition [2] 2% | outcome [5] | outcome [6] | outcome [7]
active: growth inhibition [8] 95% | growth inhibition [3] 100%

COc1ccc(-c2cnc3[nH]cc(-c4ccncc4)c3c2)cc1OC
inactive: inhibition [2] -2% | outcome [5] | outcome [6] | outcome [7]
active: growth inhibition [8] 97% | inhibition [1] 52% | growth inhibition [3] 98%

COc1ccc2nc(-c3cc(-c4ccc(NC(C)=O)cc4)cnc3N)[nH]c2c1
inactive: inhibition [2] -1% | outcome [5] | outcome [6] | outcome [7]
active: growth inhibition [8] 73% | inhibition [1] 55% | growth inhibition [3] 93%

COc1ccc(-c2cnc3ccc(NCCCO)nn23)cc1OC
inactive: inhibition [1] 9% | inhibition [2] -1% | outcome [5] | outcome [6] | outcome [7]
active: growth inhibition [8] 90% | growth inhibition [3] 98%

CC(C)(CNCc1ccccc1)c1nc(-c2ccc(Cl)c(O)c2)c(-c2ccncc2)[nH]1
active: growth inhibition [8] 99% | inhibition [1] 77% | growth inhibition [3] 101%
inactive: inhibition [2] -2% | outcome [5] | outcome [6] | outcome [7]
